# Laboratory results taken from publication PMC7862700, “An all-to-all approach to the identification of sequence-specific readers for epigenetic DNA modifications on cytosine”.
# Experiments:
# Experiment in all cases: DAPPL (digital affinity profiling via proximity ligation, sequencing); 10 mM Tris-HCl pH 7.5, 50 mM NaCl, 1 mM DTT, 4% glycerol, room temperature, 30 min; GST-TFs on glutathione beads, 16-mer random dsDNA library, 0.1% formaldehyde crosslink after washing; high values mean tight binding
# Conditions in all cases: protein: recombinant; tags: N-terminal GST; dsDNA, one strand shown
# FLI1 = target: T1, FLI1 (Homo sapiens, UniProt Q01543 1-452)
# T1 sequence: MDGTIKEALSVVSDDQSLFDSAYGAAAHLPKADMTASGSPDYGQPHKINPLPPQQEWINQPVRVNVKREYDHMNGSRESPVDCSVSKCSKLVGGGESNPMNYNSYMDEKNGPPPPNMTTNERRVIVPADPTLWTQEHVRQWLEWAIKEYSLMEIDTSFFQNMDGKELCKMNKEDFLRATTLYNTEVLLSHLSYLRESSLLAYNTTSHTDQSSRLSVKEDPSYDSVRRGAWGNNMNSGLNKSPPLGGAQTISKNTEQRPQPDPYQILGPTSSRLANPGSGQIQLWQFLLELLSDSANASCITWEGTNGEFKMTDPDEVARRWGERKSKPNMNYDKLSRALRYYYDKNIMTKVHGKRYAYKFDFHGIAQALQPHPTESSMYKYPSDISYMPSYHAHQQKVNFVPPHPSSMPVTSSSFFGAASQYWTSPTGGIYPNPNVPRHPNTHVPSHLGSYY
# In short: (§1)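 Pools were built from human transcription factors expressed in yeast as GST fusions, captured on glutathione beads and DNA-barcoded, along with a tag-only sample. Incubation with 200 nmole of a 16-mer random double-stranded DNA library lasted 30 min at room temperature in Tris/NaCl/DTT/glycerol buffer, and was followed by washing, 0.1% formaldehyde crosslinking, proximity ligation, PCR amplification and Illumina NextSeq500 sequencing. Binding signal is the quotient of each hexamer's read frequency for a factor and its frequency for the tag-only sample.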
# ELK1 = target: T2, ELK1 (Homo sapiens, UniProt P19419 1-428)
# T2 sequence: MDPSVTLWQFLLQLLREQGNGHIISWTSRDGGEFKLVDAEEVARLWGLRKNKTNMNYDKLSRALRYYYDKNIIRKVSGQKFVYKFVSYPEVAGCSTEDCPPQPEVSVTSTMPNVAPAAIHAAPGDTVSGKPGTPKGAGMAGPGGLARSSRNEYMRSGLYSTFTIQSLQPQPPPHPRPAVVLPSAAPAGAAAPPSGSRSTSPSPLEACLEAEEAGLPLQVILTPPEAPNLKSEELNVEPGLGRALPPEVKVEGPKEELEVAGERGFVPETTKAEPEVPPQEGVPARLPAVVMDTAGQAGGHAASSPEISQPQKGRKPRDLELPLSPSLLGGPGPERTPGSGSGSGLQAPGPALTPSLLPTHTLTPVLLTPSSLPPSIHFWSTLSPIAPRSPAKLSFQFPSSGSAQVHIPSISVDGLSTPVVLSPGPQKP
# In short: as §1
# GABPA = target: T3, GABPA (Homo sapiens, UniProt Q06546 1-454)
# T3 sequence: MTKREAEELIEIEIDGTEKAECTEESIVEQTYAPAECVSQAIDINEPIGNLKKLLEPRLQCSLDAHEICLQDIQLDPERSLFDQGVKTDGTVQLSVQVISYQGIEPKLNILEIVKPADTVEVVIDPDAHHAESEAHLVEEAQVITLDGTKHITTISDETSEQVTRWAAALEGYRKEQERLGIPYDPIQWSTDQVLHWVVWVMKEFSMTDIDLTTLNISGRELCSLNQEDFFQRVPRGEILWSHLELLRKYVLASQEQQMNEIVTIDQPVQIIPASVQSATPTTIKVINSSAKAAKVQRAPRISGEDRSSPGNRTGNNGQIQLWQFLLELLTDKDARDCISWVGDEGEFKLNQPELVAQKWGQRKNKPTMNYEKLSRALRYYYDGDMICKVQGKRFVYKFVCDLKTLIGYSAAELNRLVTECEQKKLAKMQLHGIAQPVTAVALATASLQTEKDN
# In short: as §1
# ERG = target: T4, ERG (Homo sapiens, UniProt P11308 1-479)
# T4 sequence: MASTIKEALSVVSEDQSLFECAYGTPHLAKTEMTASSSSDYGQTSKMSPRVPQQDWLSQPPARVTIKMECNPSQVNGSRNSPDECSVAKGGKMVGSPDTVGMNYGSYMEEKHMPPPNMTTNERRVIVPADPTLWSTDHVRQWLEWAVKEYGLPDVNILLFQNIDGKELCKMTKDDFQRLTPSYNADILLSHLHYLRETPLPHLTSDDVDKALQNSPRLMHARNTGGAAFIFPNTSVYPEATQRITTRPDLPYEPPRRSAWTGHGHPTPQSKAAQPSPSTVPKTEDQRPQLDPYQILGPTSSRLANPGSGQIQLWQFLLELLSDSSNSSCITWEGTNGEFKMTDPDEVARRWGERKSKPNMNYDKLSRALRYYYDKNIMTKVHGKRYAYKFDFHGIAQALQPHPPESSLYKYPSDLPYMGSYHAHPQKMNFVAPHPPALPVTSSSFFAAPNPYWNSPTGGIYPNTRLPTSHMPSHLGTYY
# In short: as §1
# ELF1 = ELF1 (Homo sapiens, UniProt P32519 1-619)
# In short: as §1
# EHF = target: T5, EHF (Homo sapiens, UniProt Q9NZC4 1-300)
# T5 sequence: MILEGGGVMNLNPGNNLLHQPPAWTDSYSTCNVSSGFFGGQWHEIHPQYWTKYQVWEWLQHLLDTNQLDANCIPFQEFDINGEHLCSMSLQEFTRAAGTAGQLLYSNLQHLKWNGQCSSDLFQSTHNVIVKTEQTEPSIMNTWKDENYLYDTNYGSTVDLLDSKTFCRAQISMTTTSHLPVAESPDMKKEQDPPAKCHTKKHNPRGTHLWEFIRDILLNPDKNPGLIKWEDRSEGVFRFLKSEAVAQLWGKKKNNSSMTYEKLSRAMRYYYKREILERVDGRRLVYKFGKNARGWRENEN
# In short: as §1
# SPI1 = SPI1 (Homo sapiens, UniProt P17947 1-270)
# In short: as §1
# SPIB = SPIB (Homo sapiens, UniProt Q01892 1-262)
# In short: as §1
# ELK3 = target: T6, ELK3 (Homo sapiens, UniProt P41970 1-407)
# T6 sequence: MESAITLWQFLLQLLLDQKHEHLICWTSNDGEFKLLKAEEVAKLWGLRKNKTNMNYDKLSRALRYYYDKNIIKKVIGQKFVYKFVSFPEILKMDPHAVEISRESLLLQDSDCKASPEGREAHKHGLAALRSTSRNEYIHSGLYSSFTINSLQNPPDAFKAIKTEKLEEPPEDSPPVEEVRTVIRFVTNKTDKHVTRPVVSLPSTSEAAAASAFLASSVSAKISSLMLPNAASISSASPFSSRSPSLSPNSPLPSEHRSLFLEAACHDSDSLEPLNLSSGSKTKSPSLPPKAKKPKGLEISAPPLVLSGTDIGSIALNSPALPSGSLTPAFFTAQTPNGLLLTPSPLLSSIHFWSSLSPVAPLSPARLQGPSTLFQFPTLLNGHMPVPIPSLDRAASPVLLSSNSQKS
# In short: as §1
# FEV = target: T7, FEV (Homo sapiens, UniProt Q99581 1-238)
# T7 sequence: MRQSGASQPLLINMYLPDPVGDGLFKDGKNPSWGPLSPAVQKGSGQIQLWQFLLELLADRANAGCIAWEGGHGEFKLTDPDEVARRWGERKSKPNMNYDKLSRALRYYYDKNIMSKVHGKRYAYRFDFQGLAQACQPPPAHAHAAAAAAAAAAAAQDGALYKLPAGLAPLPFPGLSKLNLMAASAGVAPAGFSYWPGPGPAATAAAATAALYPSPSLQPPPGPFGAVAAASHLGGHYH
# In short: as §1
# ETV5 = ETV5 (Homo sapiens, UniProt P41161 1-510)
# In short: as §1
# SPIC = target: T8, SPIC (Homo sapiens, UniProt Q8N5J4 1-248)
# T8 sequence: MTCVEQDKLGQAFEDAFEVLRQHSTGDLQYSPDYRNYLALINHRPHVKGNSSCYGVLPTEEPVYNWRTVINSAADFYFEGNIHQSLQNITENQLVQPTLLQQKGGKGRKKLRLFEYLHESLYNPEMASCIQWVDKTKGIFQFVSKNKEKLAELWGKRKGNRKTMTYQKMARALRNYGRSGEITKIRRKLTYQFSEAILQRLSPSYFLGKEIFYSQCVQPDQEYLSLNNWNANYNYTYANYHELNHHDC
# In short: as §1
# ELF4 = ELF4 (Homo sapiens, UniProt Q99607 1-663)
# In short: as §1
# ELK4 = target: T9, ELK4 (Homo sapiens, UniProt P28324-2 1-405)
# T9 sequence: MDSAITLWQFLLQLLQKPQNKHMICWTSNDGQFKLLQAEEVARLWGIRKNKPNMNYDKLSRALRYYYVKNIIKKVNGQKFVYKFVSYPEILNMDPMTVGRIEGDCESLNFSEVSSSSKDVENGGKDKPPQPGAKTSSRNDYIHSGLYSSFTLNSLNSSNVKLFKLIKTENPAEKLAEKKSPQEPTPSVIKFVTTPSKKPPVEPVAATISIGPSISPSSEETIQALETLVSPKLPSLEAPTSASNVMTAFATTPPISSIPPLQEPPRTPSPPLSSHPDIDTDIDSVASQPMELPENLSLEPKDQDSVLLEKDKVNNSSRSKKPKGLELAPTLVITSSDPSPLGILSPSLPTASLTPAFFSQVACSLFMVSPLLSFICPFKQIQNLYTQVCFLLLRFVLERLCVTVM
# In short: as §1
# ETV2 = target: T10, ETV2 (Homo sapiens, UniProt O00321 1-342)
# T10 sequence: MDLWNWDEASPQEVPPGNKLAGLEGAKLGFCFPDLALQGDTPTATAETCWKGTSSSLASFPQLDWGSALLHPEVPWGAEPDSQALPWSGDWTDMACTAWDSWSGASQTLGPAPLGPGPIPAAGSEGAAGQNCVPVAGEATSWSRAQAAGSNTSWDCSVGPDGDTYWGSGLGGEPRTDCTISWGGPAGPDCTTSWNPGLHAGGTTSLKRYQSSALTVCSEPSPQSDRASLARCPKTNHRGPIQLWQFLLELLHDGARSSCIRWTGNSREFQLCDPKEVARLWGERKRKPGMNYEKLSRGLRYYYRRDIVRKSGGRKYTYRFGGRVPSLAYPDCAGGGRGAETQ
# In short: as §1
# ELF3 = target: T11, ELF3 (Homo sapiens, UniProt P78545 1-371)
# T11 sequence: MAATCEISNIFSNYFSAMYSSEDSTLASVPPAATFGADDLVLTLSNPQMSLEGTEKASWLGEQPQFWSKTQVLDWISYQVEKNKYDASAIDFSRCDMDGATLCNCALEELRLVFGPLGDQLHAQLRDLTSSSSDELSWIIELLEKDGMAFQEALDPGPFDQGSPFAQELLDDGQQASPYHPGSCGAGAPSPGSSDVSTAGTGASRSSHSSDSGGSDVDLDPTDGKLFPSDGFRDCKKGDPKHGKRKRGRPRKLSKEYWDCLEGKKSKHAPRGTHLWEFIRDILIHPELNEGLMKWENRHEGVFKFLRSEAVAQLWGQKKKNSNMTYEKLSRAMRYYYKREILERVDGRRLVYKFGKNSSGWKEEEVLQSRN
# In short: as §1
# ETV1 = ETV1 (Homo sapiens, UniProt P50549 1-477)
# In short: as §1
# Chain of SPIB (Q01892 whole entry): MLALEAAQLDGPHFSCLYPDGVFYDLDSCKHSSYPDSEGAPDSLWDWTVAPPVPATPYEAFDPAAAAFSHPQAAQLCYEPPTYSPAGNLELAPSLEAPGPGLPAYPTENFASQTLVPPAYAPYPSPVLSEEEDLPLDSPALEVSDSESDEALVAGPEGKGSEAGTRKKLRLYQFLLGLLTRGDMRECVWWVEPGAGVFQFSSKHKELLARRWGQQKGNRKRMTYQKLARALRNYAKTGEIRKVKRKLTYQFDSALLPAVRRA
# Chain of ETV5 (P41161 whole entry): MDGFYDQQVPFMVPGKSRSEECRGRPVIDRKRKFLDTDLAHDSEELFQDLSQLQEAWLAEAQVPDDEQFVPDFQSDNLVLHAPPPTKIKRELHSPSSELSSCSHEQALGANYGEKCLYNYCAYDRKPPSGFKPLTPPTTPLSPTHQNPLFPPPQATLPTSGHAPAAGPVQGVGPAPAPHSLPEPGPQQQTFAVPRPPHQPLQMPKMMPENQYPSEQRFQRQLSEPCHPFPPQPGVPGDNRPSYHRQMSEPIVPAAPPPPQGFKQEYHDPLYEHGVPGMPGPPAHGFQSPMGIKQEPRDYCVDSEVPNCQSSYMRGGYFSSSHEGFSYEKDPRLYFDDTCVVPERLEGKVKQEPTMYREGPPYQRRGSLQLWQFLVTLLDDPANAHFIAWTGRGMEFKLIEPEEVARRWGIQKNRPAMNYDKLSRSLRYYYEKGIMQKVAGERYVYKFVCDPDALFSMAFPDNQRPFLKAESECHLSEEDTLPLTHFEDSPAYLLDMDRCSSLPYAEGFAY
# Chain of ELF1 (P32519 whole entry): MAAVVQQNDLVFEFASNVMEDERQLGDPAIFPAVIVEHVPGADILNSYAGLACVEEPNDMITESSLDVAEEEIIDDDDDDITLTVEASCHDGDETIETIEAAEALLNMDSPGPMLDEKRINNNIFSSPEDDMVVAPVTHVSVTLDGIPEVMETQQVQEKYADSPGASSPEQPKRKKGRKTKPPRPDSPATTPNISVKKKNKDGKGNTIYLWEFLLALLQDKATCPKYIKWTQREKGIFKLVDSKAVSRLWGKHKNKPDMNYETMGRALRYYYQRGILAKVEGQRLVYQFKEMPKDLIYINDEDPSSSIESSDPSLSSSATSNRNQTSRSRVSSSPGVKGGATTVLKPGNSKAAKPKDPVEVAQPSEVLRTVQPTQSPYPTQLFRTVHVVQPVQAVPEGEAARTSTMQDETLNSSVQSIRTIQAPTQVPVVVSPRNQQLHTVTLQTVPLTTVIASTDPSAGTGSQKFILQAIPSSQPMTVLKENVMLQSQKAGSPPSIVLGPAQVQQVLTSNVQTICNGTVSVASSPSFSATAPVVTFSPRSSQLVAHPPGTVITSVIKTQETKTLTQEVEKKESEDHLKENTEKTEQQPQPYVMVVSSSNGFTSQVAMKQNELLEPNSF
# Chain of ELF4 (Q99607 whole entry): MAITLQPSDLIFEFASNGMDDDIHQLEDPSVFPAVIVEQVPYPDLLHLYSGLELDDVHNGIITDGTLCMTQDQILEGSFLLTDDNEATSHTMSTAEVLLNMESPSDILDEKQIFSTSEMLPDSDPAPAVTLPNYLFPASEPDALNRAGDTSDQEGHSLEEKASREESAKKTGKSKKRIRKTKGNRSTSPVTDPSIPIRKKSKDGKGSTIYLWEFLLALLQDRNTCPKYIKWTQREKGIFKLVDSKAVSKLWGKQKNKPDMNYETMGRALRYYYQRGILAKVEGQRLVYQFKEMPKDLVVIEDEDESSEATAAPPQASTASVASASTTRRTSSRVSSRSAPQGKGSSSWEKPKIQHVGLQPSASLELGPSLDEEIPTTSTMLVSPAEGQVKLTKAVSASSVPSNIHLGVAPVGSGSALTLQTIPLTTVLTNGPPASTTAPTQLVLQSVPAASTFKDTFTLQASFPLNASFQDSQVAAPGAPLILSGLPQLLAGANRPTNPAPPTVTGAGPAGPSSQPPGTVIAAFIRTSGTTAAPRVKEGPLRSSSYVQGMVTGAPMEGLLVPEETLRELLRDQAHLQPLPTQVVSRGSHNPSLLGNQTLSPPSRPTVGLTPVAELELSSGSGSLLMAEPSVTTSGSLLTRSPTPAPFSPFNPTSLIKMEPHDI
# Chain of ETV1 (P50549 whole entry): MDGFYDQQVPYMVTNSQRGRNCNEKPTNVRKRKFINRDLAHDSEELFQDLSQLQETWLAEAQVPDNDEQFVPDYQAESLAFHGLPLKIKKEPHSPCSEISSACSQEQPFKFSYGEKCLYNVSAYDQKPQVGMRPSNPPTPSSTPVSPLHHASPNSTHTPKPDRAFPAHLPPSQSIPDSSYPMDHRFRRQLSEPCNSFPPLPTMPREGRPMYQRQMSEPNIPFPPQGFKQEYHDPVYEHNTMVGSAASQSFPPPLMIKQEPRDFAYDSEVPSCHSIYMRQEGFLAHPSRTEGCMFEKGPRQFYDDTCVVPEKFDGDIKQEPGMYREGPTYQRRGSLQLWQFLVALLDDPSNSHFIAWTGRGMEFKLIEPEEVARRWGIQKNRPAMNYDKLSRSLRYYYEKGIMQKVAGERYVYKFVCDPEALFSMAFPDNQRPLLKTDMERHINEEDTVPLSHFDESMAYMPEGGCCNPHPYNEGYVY
Sequence,binding signal (FLI1),binding signal (ELK1),binding signal (GABPA),binding signal (ERG),binding signal (ELF1),binding signal (EHF),binding signal (SPI1),binding signal (SPIB),binding signal (ELK3),binding signal (FEV),binding signal (ETV5),binding signal (SPIC),binding signal (ELF4),binding signal (ELK4),binding signal (ETV2),binding signal (ELF3),binding signal (ETV1)
CGGTCT,"1.24 fold enrichment (6-mer frequency, TF over GST control)","1.15 fold enrichment (6-mer frequency, TF over GST control)","1.1 fold enrichment (6-mer frequency, TF over GST control)","1.18 fold enrichment (6-mer frequency, TF over GST control)","1.15 fold enrichment (6-mer frequency, TF over GST control)","1.15 fold enrichment (6-mer frequency, TF over GST control)","1.13 fold enrichment (6-mer frequency, TF over GST control)","1.16 fold enrichment (6-mer frequency, TF over GST control)","1.18 fold enrichment (6-mer frequency, TF over GST control)","1.3 fold enrichment (6-mer frequency, TF over GST control)","1.25 fold enrichment (6-mer frequency, TF over GST control)","1.02 fold enrichment (6-mer frequency, TF over GST control)","1.18 fold enrichment (6-mer frequency, TF over GST control)","1.12 fold enrichment (6-mer frequency, TF over GST control)","1.24 fold enrichment (6-mer frequency, TF over GST control)","1.29 fold enrichment (6-mer frequency, TF over GST control)","1.16 fold enrichment (6-mer frequency, TF over GST control)"
CACCAT,"1.2 fold enrichment (6-mer frequency, TF over GST control)","1.16 fold enrichment (6-mer frequency, TF over GST control)","1.06 fold enrichment (6-mer frequency, TF over GST control)","1.08 fold enrichment (6-mer frequency, TF over GST control)","1.14 fold enrichment (6-mer frequency, TF over GST control)","1.12 fold enrichment (6-mer frequency, TF over GST control)","1.03 fold enrichment (6-mer frequency, TF over GST control)","1 fold enrichment (6-mer frequency, TF over GST control)","1.22 fold enrichment (6-mer frequency, TF over GST control)","1.05 fold enrichment (6-mer frequency, TF over GST control)","1.11 fold enrichment (6-mer frequency, TF over GST control)","1.06 fold enrichment (6-mer frequency, TF over GST control)","1.12 fold enrichment (6-mer frequency, TF over GST control)","1.21 fold enrichment (6-mer frequency, TF over GST control)","1.17 fold enrichment (6-mer frequency, TF over GST control)","1.1 fold enrichment (6-mer frequency, TF over GST control)","1.08 fold enrichment (6-mer frequency, TF over GST control)"
GTCACA,"1.11 fold enrichment (6-mer frequency, TF over GST control)","1.1 fold enrichment (6-mer frequency, TF over GST control)","1.12 fold enrichment (6-mer frequency, TF over GST control)","1.13 fold enrichment (6-mer frequency, TF over GST control)","1.17 fold enrichment (6-mer frequency, TF over GST control)","1.07 fold enrichment (6-mer frequency, TF over GST control)","1.13 fold enrichment (6-mer frequency, TF over GST control)","1.07 fold enrichment (6-mer frequency, TF over GST control)","1.04 fold enrichment (6-mer frequency, TF over GST control)","1.11 fold enrichment (6-mer frequency, TF over GST control)","1.1 fold enrichment (6-mer frequency, TF over GST control)","1.04 fold enrichment (6-mer frequency, TF over GST control)","1.08 fold enrichment (6-mer frequency, TF over GST control)","1.07 fold enrichment (6-mer frequency, TF over GST control)","1.01 fold enrichment (6-mer frequency, TF over GST control)","1.08 fold enrichment (6-mer frequency, TF over GST control)","1.06 fold enrichment (6-mer frequency, TF over GST control)"
